Results reported in the supplement of paper PMC8728848.
Many of the other results were omitted from the sample, so the strongest signals are more common in it than they were.

Experiments:
Experiment in all cases: glycan array binding signal (z-score within array); higher = stronger binding
Settings in all cases: glycan notation: IUPAC condensed, linker removed
[1] = molecular target: Fuc(a1-2)Gal
In short: (§1)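 Glycan array data came from 3228 arrays in the Consortium for Functional Glycomics database, and only arrays with an available protein sequence were kept. Glycan names were put into IUPAC-condensed notation, and columns mapping to the same glycan were averaged. The binding signal is a within-array Z-score, averaged across arrays of one protein sequence run at different concentrations or buffers and across linkers. A negative Z-score can be read as non-binding.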

[2] = molecular target: Fuc(a1-2)Gal(b1-3)GalNAc(b1-3)Gal(a1-4)Gal(b1-4)Glc
In short: as §1

[3] = molecular target: Fuc(a1-2)Gal(b1-4)Glc6S
In short: as §1

[4] = molecular target: Fuc(a1-2)Gal(b1-4)GlcNAc(b1-3)Gal(b1-4)GlcNAc
In short: as §1

[5] = molecular target: Fuc(a1-2)Gal(b1-4)GlcNAc6S
In short: as §1

[6] = molecular target: Fuc(a1-2)[GalNAc(a1-3)]Gal(b1-3)GlcNAc(b1-2)Man(a1-3)[Fuc(a1-2)[GalNAc(a1-3)]Gal(b1-3)GlcNAc(b1-2)Man(a1-6)]Man(b1-4)GlcNAc(b1-4)GlcNAc
In short: as §1

[7] = molecular target: Fuc(a1-2)[GalNAc(a1-3)]Gal(b1-4)GlcNAc(b1-3)Gal(b1-4)GlcNAc(b1-3)Gal(b1-4)GlcNAc
In short: as §1

[8] = molecular target: Fuc(a1-3)GlcNAc
In short: as §1

[9] = molecular target: Gal(a1-3)Gal(b1-4)Glc
In short: as §1

[10] = molecular target: Gal(a1-3)Gal(b1-4)GlcNAc
In short: as §1

[11] = molecular target: Gal(a1-3)GalNAc
In short: as §1

[12] = molecular target: Gal(b1-3)GalNAc(a1-3)[Fuc(a1-2)]Gal(b1-4)GlcNAc
In short: as §1

[13] = molecular target: Gal(b1-3)GlcNAc
In short: as §1

[14] = molecular target: Gal(b1-3)[Fuc(a1-4)]GlcNAc
In short: as §1

[15] = molecular target: Gal(b1-3)[Fuc(a1-4)]GlcNAc(b1-3)Gal(b1-4)GlcNAc
In short: as §1

[16] = molecular target: Gal(b1-4)GalNAc(b1-3)[Fuc(a1-2)]Gal(b1-4)GlcNAc
In short: as §1

[17] = molecular target: Gal(b1-4)Glc6S
In short: as §1

[18] = molecular target: Gal(b1-4)GlcNAc(b1-2)Man(a1-3)[Gal(b1-4)GlcNAc(b1-2)Man(a1-6)]Man(b1-4)GlcNAc(b1-4)[Fuc(a1-6)]GlcNAc
In short: as §1

[19] = molecular target: Gal(b1-4)GlcNAc(b1-2)Man(a1-6)[GlcNAc(b1-2)Man(a1-3)]Man(b1-4)GlcNAc(b1-4)GlcNAc
In short: as §1

[20] = molecular target: Gal(b1-4)GlcNAc(b1-3)[Gal(b1-4)GlcNAc(b1-6)]GalNAc
In short: as §1

[21] = molecular target: Gal3S(b1-4)[Fuc(a1-3)]Glc6S
In short: as §1

[22] = molecular target: GalNAc(a1-3)GalNAc(a1-3)Gal(a1-4)Gal(b1-4)GlcNAc
In short: as §1

[23] = molecular target: GalNAc(b1-3)Gal(a1-4)Gal(b1-4)GlcNAc(b1-3)Gal(b1-4)Glc
In short: as §1

[24] = molecular target: GlcNAc(a1-4)Gal(b1-4)GalNAc
In short: as §1

[25] = molecular target: GlcNAc(a1-4)Gal(b1-4)GlcNAc(b1-3)Gal(b1-4)[Fuc(a1-3)]GlcNAc(b1-3)Gal(b1-4)[Fuc(a1-3)]GlcNAc
In short: as §1

[26] = molecular target: GlcNAc(b1-2)Man(a1-3)[GlcNAc(b1-2)Man(a1-6)]Man(b1-4)GlcNAc(b1-4)[Fuc(a1-6)]GlcNAc
In short: as §1

[27] = molecular target: GlcNAc3Prop(b1-4)GlcNAc
In short: as §1

[28] = molecular target: Man(a1-2)Man(a1-6)[Man(a1-3)]Man(a1-6)[Man(a1-2)Man(a1-2)Man(a1-3)]Man
In short: as §1

[29] = molecular target: Neu5Ac(a2-3)Gal(b1-3)GlcNAc(b1-3)GalNAc
In short: as §1

[30] = molecular target: Neu5Ac(a2-3)Gal(b1-4)[Fuc(a1-3)]GlcNAc(b1-3)GalNAc
In short: as §1

[31] = molecular target: Neu5Ac(a2-6)Gal(b1-4)GlcNAc(b1-2)Man(a1-6)[Gal(b1-4)GlcNAc(b1-2)Man(a1-3)]Man(b1-4)GlcNAc(b1-4)GlcNAc
In short: as §1

[32] = molecular target: Neu5Ac(a2-6)Gal(b1-4)GlcNAc(b1-3)Gal(b1-4)[Fuc(a1-3)]GlcNAc(b1-3)Gal(b1-4)[Fuc(a1-3)]GlcNAc
In short: as §1

[33] = molecular target: Neu5Gc(a2-6)Gal(b1-4)GlcNAc
In short: as §1

B1: SRS2 (Toxoplasma gondii), O15695 (protein)
chain: MATRASLARQKTGAACLAVLTASPSVVAAKPWKRWVGVSVILASAFAVGVSAGPPYRYEPEKFTCRPKKGILSQWVSLLYQVQHNITFACEEATPVPTTLISEEHGLMVCAENMTPEECEANPAPLSAFLPGATKEWVTGDSVLTGLKISVPESQYPANAKSFRVGCRHNTKTGNTCMLTIHVEPRDPAVERQEARCSYTENSTLPKIFVTKDSNTMTLACGPHGAPMPESYTENYCSTPDTCDEKPFTSVIPGYLSKWFFGDPKSPLGARVRIPPEQIPSSPQINYFGCTGPTEGEGPKYNCTVPVPLGGGDPSEGSRPGGGSGGGKRGGGQGGGGSLAGFDFRQGSARHSLPSRMALSASALLAMTALAY
[1]
  glycan array binding signal (z-score): 0.535
[2]
  glycan array binding signal (z-score): 0.231
[3]
  glycan array binding signal (z-score): 0.222
[4]
  glycan array binding signal (z-score): 0.699
[5]
  glycan array binding signal (z-score): 0.345
[6]
  glycan array binding signal (z-score): -0.13
[7]
  glycan array binding signal (z-score): 0.391
[8]
  glycan array binding signal (z-score): 0.522
[9]
  glycan array binding signal (z-score): -0.428
[10]
  glycan array binding signal (z-score): 0.159
[11]
  glycan array binding signal (z-score): 0.369
[12]
  glycan array binding signal (z-score): -0.437
[13]
  glycan array binding signal (z-score): -0.506
[14]
  glycan array binding signal (z-score): -0.246
[15]
  glycan array binding signal (z-score): -0.495
[16]
  glycan array binding signal (z-score): -0.802
[17]
  glycan array binding signal (z-score): -0.35
[18]
  glycan array binding signal (z-score): 1.54
[19]
  glycan array binding signal (z-score): 1.51
[20]
  glycan array binding signal (z-score): 6.82
[21]
  glycan array binding signal (z-score): 2.13
[22]
  glycan array binding signal (z-score): 0.55
[23]
  glycan array binding signal (z-score): -0.134
[24]
  glycan array binding signal (z-score): -0.448
[25]
  glycan array binding signal (z-score): 2.07
[26]
  glycan array binding signal (z-score): 14.3
[27]
  glycan array binding signal (z-score): 0.829
[28]
  glycan array binding signal (z-score): 0.304
[29]
  glycan array binding signal (z-score): 1.3
[30]
  glycan array binding signal (z-score): 1.72
[31]
  glycan array binding signal (z-score): -0.203
[32]
  glycan array binding signal (z-score): 0.576
[33]
  glycan array binding signal (z-score): -0.03
